Test results as given in article PMC7862700, “An all-to-all approach to the identification of sequence-specific readers for epigenetic DNA modifications on cytosine”.

Legend:
Test in all cases: DAPPL (digital affinity profiling via proximity ligation, sequencing); 10 mM Tris-HCl pH 7.5, 50 mM NaCl, 1 mM DTT, 4% glycerol, room temperature, 30 min; GST-TFs on glutathione beads, 16-mer random dsDNA library, 0.1% formaldehyde crosslink after washing; high values mean tight binding
Conditions in all cases: protein: recombinant; tags: N-terminal GST; dsDNA, one strand shown
FEV = target: T1, FEV (Homo sapiens, UniProt Q99581 1-238)
T1 sequence: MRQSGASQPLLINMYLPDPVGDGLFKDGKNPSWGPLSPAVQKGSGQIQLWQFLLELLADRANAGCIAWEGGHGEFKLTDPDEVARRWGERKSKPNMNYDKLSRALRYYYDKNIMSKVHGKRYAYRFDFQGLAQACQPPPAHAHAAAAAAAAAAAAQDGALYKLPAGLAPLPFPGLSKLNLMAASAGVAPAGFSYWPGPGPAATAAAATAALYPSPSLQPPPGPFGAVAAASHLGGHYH
Summary of the method: (§1)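 Sequencing on an Illumina NextSeq500 followed washing, crosslinking with 0.1% formaldehyde, proximity ligation (BsaI/T4 ligase, 1 h, 37 °C) and PCR amplification of pools that had been incubated for 30 min at room temperature with 200 nmole of a random double-stranded 16-mer DNA library in Tris/NaCl/DTT/glycerol buffer. Each pool held DNA-barcoded human transcription factors, expressed in yeast as GST fusions and captured on glutathione beads, plus a tag-only sample. Binding signal is a hexamer's read frequency for a factor divided by its frequency in the tag-only sample.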

ETV5 = ETV5 (Homo sapiens, UniProt P41161 1-510)
Sequence of ETV5 (P41161 whole entry): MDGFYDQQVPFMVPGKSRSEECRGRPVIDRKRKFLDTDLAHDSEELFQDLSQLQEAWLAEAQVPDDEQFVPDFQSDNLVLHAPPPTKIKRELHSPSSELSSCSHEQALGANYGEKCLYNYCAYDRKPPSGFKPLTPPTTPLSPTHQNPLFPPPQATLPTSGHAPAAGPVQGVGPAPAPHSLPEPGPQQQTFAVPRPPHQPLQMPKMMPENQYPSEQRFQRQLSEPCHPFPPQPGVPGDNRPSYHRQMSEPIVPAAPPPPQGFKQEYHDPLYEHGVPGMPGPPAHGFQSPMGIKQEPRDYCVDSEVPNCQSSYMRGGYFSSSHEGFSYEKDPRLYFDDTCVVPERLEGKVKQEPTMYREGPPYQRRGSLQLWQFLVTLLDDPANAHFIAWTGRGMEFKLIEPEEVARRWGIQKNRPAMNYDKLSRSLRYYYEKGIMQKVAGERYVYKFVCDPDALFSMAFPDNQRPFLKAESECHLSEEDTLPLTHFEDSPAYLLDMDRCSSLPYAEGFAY
Summary of the method: as §1

SPIC = target: T2, SPIC (Homo sapiens, UniProt Q8N5J4 1-248)
T2 sequence: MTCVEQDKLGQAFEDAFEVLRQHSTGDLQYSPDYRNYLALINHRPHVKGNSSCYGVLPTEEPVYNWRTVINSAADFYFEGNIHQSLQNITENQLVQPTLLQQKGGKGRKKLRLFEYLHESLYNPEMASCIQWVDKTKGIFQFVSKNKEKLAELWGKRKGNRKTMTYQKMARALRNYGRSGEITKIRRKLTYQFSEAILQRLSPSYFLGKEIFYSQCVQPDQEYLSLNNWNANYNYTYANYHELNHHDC
Summary of the method: as §1

ELF4 = ELF4 (Homo sapiens, UniProt Q99607 1-663)
Sequence of ELF4 (Q99607 whole entry): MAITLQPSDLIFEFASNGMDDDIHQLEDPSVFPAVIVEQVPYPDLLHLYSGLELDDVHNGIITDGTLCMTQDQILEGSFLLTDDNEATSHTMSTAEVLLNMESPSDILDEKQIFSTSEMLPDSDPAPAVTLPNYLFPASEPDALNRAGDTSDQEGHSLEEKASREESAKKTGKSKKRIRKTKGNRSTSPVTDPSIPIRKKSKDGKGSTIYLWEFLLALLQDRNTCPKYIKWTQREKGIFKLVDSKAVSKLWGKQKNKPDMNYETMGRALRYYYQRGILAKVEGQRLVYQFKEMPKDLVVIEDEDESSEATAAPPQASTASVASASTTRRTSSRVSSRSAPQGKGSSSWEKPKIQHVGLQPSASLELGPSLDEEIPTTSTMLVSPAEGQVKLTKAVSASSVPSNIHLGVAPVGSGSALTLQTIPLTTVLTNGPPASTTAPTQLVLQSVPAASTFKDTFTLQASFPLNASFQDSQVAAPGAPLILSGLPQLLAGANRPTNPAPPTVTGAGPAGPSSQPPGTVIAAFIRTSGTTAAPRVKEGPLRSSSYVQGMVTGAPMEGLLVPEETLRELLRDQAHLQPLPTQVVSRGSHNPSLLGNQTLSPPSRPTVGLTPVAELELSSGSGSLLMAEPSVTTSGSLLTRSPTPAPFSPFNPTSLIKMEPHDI
Summary of the method: as §1

ELK4 = target: T3, ELK4 (Homo sapiens, UniProt P28324-2 1-405)
T3 sequence: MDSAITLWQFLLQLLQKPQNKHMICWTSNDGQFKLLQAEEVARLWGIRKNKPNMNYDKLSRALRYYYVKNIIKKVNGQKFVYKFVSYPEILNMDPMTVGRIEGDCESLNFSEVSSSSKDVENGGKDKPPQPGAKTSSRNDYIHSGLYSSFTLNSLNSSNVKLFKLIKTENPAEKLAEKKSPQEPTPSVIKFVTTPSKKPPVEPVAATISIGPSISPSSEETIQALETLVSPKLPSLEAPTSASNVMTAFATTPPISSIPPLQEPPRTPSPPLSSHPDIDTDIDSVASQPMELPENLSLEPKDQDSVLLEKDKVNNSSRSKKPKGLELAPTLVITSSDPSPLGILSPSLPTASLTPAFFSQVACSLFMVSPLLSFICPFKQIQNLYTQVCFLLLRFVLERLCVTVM
Summary of the method: as §1

ETV2 = target: T4, ETV2 (Homo sapiens, UniProt O00321 1-342)
T4 sequence: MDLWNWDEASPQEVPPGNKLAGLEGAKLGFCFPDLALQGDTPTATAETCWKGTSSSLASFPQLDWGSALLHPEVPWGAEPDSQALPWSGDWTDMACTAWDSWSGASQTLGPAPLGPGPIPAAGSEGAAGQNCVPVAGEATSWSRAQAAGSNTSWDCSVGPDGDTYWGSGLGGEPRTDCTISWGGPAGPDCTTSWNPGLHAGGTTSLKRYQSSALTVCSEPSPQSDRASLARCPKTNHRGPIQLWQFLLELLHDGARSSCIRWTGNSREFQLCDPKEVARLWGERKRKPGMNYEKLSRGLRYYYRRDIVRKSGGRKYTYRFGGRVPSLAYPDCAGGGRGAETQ
Summary of the method: as §1

ELF3 = target: T5, ELF3 (Homo sapiens, UniProt P78545 1-371)
T5 sequence: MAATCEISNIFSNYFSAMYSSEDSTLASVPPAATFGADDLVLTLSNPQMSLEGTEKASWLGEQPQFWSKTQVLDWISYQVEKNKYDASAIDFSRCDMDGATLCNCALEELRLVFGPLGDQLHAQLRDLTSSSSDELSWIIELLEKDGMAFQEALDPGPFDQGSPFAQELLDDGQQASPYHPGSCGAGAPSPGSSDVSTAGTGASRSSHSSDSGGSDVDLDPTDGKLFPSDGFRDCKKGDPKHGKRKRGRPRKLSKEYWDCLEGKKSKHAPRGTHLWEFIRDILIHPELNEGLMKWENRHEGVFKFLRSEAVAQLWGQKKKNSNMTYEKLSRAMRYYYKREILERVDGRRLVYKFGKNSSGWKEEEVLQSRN
Summary of the method: as §1

CRX = CRX (Homo sapiens, UniProt O43186 1-299)
Sequence of CRX (O43186 whole entry): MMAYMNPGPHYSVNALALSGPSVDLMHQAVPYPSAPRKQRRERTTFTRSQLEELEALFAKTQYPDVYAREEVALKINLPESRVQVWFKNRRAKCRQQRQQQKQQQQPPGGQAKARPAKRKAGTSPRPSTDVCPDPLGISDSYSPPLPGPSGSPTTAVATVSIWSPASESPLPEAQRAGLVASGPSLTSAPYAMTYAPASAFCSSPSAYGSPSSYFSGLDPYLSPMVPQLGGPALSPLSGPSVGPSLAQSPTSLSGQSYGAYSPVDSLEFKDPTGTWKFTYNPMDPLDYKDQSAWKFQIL
Summary of the method: as §1

ETV1 = ETV1 (Homo sapiens, UniProt P50549 1-477)
Sequence of ETV1 (P50549 whole entry): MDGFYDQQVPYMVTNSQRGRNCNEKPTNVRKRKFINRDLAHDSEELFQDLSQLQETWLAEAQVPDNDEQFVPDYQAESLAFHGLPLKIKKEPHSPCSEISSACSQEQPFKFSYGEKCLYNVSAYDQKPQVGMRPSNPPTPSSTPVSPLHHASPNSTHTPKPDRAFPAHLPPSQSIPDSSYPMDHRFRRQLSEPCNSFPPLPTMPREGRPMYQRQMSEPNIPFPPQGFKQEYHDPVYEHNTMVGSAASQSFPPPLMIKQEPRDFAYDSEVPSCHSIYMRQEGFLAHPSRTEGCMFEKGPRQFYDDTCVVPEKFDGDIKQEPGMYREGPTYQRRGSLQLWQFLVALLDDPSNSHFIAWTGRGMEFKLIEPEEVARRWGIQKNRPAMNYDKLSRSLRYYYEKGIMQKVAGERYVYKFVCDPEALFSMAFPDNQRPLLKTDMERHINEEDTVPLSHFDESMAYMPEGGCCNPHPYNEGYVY
Summary of the method: as §1

ERF = target: T6, ERF (Homo sapiens, UniProt P50548 1-548)
T6 sequence: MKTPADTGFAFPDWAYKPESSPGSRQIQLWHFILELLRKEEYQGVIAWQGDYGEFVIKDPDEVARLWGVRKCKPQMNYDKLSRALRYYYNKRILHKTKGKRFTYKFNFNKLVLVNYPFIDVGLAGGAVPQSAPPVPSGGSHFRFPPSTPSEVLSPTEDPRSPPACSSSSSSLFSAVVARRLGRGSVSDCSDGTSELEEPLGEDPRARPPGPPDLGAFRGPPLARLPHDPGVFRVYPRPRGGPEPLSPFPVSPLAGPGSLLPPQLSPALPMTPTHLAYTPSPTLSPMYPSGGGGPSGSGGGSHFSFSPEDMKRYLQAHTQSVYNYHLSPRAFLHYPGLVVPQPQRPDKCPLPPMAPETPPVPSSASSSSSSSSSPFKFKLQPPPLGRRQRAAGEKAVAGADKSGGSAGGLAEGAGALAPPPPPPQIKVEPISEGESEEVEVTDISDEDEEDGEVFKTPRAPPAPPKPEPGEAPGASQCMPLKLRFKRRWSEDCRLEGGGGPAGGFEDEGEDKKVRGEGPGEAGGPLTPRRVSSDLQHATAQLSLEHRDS
Summary of the method: as §1

ETV3L = target: T7, ETV3L (Homo sapiens, UniProt Q6ZN32 1-361)
T7 sequence: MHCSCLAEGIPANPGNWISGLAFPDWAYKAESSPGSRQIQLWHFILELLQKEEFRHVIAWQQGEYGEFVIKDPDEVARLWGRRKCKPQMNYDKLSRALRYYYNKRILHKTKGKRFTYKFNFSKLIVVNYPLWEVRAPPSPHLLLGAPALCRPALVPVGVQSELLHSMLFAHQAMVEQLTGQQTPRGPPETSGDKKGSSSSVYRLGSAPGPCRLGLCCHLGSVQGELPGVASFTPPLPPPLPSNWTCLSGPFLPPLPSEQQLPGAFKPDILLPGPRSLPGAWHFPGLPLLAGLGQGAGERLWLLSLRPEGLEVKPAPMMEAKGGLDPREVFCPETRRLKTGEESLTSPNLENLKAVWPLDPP
Summary of the method: as §1

ETS2 = target: T8, ETS2 (Homo sapiens, UniProt P15036 1-469)
T8 sequence: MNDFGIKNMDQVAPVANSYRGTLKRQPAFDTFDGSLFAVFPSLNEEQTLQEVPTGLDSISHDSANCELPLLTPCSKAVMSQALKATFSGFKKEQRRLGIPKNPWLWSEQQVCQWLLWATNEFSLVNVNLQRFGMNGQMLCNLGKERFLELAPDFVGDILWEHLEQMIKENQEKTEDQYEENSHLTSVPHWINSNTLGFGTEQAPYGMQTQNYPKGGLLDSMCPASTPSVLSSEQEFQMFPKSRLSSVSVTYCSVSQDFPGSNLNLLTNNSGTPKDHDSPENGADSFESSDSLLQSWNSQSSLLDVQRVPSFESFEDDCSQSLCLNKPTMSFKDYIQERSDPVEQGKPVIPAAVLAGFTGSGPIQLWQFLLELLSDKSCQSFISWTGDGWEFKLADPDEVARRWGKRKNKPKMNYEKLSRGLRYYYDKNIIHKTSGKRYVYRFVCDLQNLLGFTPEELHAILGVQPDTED
Summary of the method: as §1

SPDEF = target: T9, SPDEF (Homo sapiens, UniProt O95238 1-335)
T9 sequence: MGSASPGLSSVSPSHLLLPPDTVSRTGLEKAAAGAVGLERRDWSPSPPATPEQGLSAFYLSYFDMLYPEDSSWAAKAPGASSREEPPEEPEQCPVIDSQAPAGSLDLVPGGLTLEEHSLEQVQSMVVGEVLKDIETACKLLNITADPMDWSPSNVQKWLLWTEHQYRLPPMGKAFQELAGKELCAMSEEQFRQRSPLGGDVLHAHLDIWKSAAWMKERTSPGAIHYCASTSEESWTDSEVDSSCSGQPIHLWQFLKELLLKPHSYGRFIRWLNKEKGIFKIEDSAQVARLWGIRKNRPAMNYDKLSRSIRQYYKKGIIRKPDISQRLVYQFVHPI
Summary of the method: as §1

ETV7 = target: T10, ETV7 (Homo sapiens, UniProt Q9Y603 1-341)
T10 sequence: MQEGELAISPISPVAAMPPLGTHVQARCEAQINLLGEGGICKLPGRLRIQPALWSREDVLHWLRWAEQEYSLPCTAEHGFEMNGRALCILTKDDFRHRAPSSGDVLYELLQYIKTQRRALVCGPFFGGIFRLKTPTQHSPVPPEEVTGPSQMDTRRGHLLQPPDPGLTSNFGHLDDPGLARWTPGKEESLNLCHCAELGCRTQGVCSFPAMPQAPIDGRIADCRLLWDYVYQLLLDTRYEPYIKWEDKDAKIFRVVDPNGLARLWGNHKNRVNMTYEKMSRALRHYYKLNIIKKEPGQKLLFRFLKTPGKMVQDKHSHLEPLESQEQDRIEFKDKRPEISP
Summary of the method: as §1

ELF5 = target: T11, ELF5 (Homo sapiens, UniProt Q9UKW6-2 1-255)
T11 sequence: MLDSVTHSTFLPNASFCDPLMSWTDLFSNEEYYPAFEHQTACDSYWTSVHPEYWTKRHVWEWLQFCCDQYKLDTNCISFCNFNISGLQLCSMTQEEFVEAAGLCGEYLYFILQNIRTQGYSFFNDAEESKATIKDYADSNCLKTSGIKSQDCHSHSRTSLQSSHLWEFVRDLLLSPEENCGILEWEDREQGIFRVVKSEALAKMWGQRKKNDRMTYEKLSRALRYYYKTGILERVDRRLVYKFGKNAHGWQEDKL
Summary of the method: as §1

ETV3 = target: T12, ETV3 (Homo sapiens, UniProt P41162-2 1-143)
T12 sequence: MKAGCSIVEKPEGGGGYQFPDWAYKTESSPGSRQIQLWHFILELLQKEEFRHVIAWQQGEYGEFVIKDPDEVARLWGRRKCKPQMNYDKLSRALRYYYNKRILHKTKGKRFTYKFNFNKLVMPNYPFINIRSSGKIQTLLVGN
Summary of the method: as §1

ETV6 = ETV6 (Homo sapiens, UniProt P41212 1-452)
Sequence of ETV6 (P41212 whole entry): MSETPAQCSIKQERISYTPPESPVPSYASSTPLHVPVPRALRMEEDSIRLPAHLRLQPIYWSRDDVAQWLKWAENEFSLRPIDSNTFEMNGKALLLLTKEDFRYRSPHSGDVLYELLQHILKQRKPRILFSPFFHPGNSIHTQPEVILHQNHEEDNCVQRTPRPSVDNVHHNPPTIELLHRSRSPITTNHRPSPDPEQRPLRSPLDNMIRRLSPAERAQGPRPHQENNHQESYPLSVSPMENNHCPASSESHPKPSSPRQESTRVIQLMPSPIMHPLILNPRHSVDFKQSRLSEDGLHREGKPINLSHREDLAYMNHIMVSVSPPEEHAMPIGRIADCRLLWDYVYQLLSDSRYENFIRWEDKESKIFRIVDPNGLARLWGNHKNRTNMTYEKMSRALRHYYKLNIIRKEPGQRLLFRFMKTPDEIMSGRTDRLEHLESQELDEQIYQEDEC
Summary of the method: as §1

| Sequence | binding signal (FEV) | binding signal (ETV5) | binding signal (SPIC) | binding signal (ELF4) | binding signal (ELK4) | binding signal (ETV2) | binding signal (ELF3) | binding signal (CRX) | binding signal (ETV1) | binding signal (ERF) | binding signal (ETV3L) | binding signal (ETS2) | binding signal (SPDEF) | binding signal (ETV7) | binding signal (ELF5) | binding signal (ETV3) | binding signal (ETV6) |
| --- | --- | --- | --- | --- | --- | --- | --- | --- | --- | --- | --- | --- | --- | --- | --- | --- | --- |
| TAGCGG | 1.12 fold enrichment (6-mer frequency, TF over GST control) | 1.13 fold enrichment (6-mer frequency, TF over GST control) | 1.04 fold enrichment (6-mer frequency, TF over GST control) | 1 fold enrichment (6-mer frequency, TF over GST control) | 1.06 fold enrichment (6-mer frequency, TF over GST control) | 1.19 fold enrichment (6-mer frequency, TF over GST control) | 1.02 fold enrichment (6-mer frequency, TF over GST control) | 1.26 fold enrichment (6-mer frequency, TF over GST control) | 1.05 fold enrichment (6-mer frequency, TF over GST control) | 1.1 fold enrichment (6-mer frequency, TF over GST control) | 1.12 fold enrichment (6-mer frequency, TF over GST control) | 1.13 fold enrichment (6-mer frequency, TF over GST control) | 1.1 fold enrichment (6-mer frequency, TF over GST control) | 1.12 fold enrichment (6-mer frequency, TF over GST control) | 1.12 fold enrichment (6-mer frequency, TF over GST control) | 1.09 fold enrichment (6-mer frequency, TF over GST control) | 1.12 fold enrichment (6-mer frequency, TF over GST control) |
| GATATC | 4.01 fold enrichment (6-mer frequency, TF over GST control) | 1.6 fold enrichment (6-mer frequency, TF over GST control) | 1.41 fold enrichment (6-mer frequency, TF over GST control) | 1.34 fold enrichment (6-mer frequency, TF over GST control) | 1.49 fold enrichment (6-mer frequency, TF over GST control) | 1.51 fold enrichment (6-mer frequency, TF over GST control) | 1.59 fold enrichment (6-mer frequency, TF over GST control) | 1.02 fold enrichment (6-mer frequency, TF over GST control) | 1.51 fold enrichment (6-mer frequency, TF over GST control) | 1.56 fold enrichment (6-mer frequency, TF over GST control) | 1.46 fold enrichment (6-mer frequency, TF over GST control) | 1.49 fold enrichment (6-mer frequency, TF over GST control) | 1.92 fold enrichment (6-mer frequency, TF over GST control) | 1.34 fold enrichment (6-mer frequency, TF over GST control) | 1.74 fold enrichment (6-mer frequency, TF over GST control) | 1.61 fold enrichment (6-mer frequency, TF over GST control) | 1.51 fold enrichment (6-mer frequency, TF over GST control) |
